# Laboratory results from PubChem BioAssay.
# Calls of active or inactive are those of the source.
# Assays:
# [1] = test system: Plasmodium falciparum Sir2 (PF13_0152, Sir2A); experiment: Plasmodium falciparum Sir2A binding compounds – biochemical, small-molecule microarray, 635 nm fluorescence, primary screen (AID 1098); details: fluorescence 635 nm, higher = more signal;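 note: score merges spot fluorescence intensity with its signal-to-noise ratio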
# [2] = probe aDKK1 binding to arrayed compounds – biochemical, biotinylated probe, 635/667 nm fluorescence, primary screen (AID 1099); details: small-molecule microarray, higher = more signal;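 note: score merges 667nm spot fluorescence with signal to noise across triplicate slides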
# [3] = probe aCHRDL2 binding to arrayed compounds – biochemical, biotinylated probe, 635/667 nm fluorescence, primary screen (AID 1100); details: small-molecule microarray, higher = more signal
# [4] = change in splice reporter luminescence, either direction, cell-based, HEK293, spliceosome inhibition project, primary screen (AID 1101); details: HEK293 splicing luciferase reporter, 24 h, higher = more signal, called active from +8 up or from −8 down;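 note: HEK293 cells carrying a splicing-competent luciferase reporter gene; test concentration not given here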
# [5] = target: Fibroblast growth factor 10 (Homo sapiens) (UniProt O15520); experiment: compounds binding fibroblast growth factor 10 – biochemical, small-molecule microarray, 635 nm fluorescence, primary screen (AID 1102); details: FGF10 binding, fluorescence 635 nm, higher = more signal
# Sequence of Fibroblast growth factor 10 (Homo sapiens) (O15520 whole entry, looked up): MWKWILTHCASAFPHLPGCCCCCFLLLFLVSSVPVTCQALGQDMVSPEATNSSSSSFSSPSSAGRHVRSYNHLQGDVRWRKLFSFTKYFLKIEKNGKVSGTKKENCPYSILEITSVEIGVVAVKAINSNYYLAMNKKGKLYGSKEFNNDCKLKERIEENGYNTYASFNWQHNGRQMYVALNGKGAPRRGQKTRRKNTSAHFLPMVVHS
# [6] = test system: glycogen synthase kinase-3 (GSK3A per assay name; protocol says GSK3B); experiment: compounds binding glycogen synthase kinase-3 – biochemical, small-molecule microarray, 635 nm fluorescence, GSK3A, primary screen (AID 1103); details: fluorescence 635 nm, higher = more signal; note: the record names both GSK3A and GSK3B
# [7] = target: Epidermal growth factor receptor (Homo sapiens) (UniProt P00533); experiment: compounds binding epidermal growth factor receptor – biochemical, small-molecule microarray, 635 nm fluorescence, primary screen (AID 1104); details: EGFR binding, higher = more signal;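 note: score merges 667 nm emission intensity with spot signal to noise over triplicate slides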
# Sequence of Epidermal growth factor receptor (Homo sapiens) (P00533 whole entry, looked up): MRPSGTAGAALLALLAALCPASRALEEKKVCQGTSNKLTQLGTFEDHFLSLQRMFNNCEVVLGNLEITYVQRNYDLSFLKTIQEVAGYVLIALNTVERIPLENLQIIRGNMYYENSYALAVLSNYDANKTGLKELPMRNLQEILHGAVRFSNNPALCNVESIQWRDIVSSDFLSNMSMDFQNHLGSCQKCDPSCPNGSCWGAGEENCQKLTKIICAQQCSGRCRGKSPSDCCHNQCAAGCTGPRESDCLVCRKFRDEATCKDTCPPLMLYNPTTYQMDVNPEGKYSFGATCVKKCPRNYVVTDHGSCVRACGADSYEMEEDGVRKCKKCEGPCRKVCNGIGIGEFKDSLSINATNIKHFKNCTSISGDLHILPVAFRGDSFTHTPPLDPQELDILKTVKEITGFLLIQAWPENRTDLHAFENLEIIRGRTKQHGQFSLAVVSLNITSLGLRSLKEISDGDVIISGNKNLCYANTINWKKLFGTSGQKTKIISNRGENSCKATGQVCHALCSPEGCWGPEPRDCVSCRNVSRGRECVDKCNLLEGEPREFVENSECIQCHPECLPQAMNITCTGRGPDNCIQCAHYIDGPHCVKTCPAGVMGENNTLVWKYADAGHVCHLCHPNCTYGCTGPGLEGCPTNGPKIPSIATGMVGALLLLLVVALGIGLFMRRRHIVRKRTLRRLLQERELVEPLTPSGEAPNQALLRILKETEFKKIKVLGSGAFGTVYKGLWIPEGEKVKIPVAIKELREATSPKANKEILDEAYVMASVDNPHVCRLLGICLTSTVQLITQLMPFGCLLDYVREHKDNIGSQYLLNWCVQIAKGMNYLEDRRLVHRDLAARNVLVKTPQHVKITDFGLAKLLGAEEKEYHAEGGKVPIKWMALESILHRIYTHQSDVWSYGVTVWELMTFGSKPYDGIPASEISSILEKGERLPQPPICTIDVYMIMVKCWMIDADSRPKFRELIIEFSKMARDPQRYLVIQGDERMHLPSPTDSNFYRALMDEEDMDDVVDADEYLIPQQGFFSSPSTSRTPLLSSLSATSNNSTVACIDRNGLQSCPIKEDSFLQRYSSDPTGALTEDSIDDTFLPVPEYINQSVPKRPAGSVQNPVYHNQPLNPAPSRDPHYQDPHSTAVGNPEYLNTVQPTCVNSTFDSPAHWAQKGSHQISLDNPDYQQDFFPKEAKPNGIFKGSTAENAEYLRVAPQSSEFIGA
# [8] = target: Follistatin-related protein 3 (Homo sapiens) (UniProt O95633); experiment: compounds binding follistatin-related protein 3 – biochemical, small-molecule microarray, 635 nm fluorescence, primary screen (AID 1105); details: FSTL3 binding, higher = more signal;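 note: score merges emission near 667 nm and signal to noise per printed spot across three slides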
# Sequence of Follistatin-related protein 3 (Homo sapiens) (O95633 whole entry, looked up): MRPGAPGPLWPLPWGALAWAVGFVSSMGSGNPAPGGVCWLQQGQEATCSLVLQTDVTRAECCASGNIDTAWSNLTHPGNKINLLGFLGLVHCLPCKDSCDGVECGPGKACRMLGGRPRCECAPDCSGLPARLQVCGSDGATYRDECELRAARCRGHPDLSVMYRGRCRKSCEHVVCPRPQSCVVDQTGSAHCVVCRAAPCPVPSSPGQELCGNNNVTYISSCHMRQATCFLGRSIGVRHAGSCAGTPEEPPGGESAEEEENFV
# [9] = target: Dickkopf-related protein 1 (Homo sapiens) (UniProt O94907); experiment: small molecules binding DKK1 protein – biochemical, small-molecule microarray, 635 nm fluorescence scan, primary screen (AID 1106); details: higher = more signal;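 note: score merges emission near 667 nm with signal to noise over three replicate slides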
# Sequence of Dickkopf-related protein 1 (Homo sapiens) (O94907 whole entry, looked up): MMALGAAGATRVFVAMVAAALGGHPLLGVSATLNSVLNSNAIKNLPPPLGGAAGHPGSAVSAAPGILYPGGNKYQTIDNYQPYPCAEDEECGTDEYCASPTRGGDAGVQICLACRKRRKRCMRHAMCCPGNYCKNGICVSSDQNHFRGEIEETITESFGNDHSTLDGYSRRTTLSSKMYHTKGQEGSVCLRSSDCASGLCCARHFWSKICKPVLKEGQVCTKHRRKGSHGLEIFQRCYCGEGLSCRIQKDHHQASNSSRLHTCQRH
# [10] = test system: Inhibin beta A chain (activin A); experiment: small molecules binding activin A – biochemical, small-molecule microarray, 635 nm fluorescence scan, primary screen (AID 1107); details: INHBA, higher = more signal;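 note: mouse activin A protein probed at 4.33 µg/mL on printed slides; score merges bound-protein fluorescence near 667 nm with spot signal-to-noise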
# [11] = test system: Human papillomavirus type 1a protein E7 (residues 44-93); experiment: small molecules binding HPV E7 44-93 – biochemical, small-molecule microarray, residues 44-93, 635 nm fluorescence, primary screen (AID 1108); details: fluorescence 635 nm, higher = more signal;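 note: E7 fragment applied at 1 µg/mL in TBST for 1 h at 4 C; score combines spot fluorescence with its signal to noise ratio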
# [12] = hepatitis C replication reporter changes, two-sided – Huh7 cells, luciferase reporter, HCV replication inhibitor project, primary screen (AID 1109); details: Huh7 HCV replicon luciferase reporter, 48 h; higher = more signal;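 note: huh7 hepatoma cells harbouring a luciferase neomycin HCV replicon reporter; luciferase luminescence as measure of HCV replicon replication; test concentration not given here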
# [13] = target: Left-right determination factor 2 (Homo sapiens) (UniProt O00292); experiment: small molecules binding LEFTY2 protein – biochemical, small-molecule microarray, 635 nm fluorescence scan, primary screen (AID 1110); details: higher = more signal
# Sequence of Left-right determination factor 2 (Homo sapiens) (O00292 whole entry, looked up): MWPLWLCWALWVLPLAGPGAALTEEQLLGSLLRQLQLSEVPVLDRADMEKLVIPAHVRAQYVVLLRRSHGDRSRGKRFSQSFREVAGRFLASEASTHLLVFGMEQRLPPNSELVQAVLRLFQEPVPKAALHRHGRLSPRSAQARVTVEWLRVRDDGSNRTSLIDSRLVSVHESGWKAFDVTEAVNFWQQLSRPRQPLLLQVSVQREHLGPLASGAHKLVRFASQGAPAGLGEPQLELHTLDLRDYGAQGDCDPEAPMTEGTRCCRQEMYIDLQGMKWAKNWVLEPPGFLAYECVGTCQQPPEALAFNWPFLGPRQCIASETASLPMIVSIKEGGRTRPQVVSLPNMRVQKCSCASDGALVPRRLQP
# [14] = target: Calmodulin-1 (Homo sapiens) (UniProt P0DP23); experiment: small molecules binding calmodulin-1 with EGTA – biochemical, small-molecule microarray, Cy5-labelled CALM1, profiling panel (AID 1111); details: Cy5-CALM1 binding fluorescence, higher = more signal;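 note: labelled calmodulin applied in Tris saline Tween buffer holding calcium plus EGTA and DTT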
# [15] = target: Calmodulin-1 (Homo sapiens) (UniProt P0DP23); experiment: small molecules binding Ca-loaded calmodulin-1 – biochemical, small-molecule microarray, Cy5-labelled CALM1, plus calcium, artefact control for SMM control-protein annotation, profiling panel (AID 1112); details: Cy5-CALM1 binding fluorescence, higher = more signal;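 note: score merges spot fluorescence with signal to noise from triplicate slides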
# [16] = probe aWnt5a binding to arrayed compounds – biochemical, biotinylated probe, 635/667 nm fluorescence, primary screen (AID 1113); details: small-molecule microarray, higher = more signal;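 note: score merges 667 nm fluorescence intensity with signal-to-noise per printed feature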
# [17] = probe aShh binding to arrayed compounds – biochemical, biotinylated probe, 635/667 nm fluorescence, primary screen (AID 1114); details: small-molecule microarray, higher = more signal;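 note: probe is biotin-labelled aShh protein from a stem cell growth factor screen; measures binding of labelled protein to compounds printed on the slide; score merges feature fluorescence at 667 nm with signal-to-noise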
# [18] = probe aNog binding to arrayed compounds – biochemical, biotinylated probe, 635/667 nm fluorescence, primary screen (AID 1115); details: small-molecule microarray, higher = more signal;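 note: probe is biotinylated aNog protein used at 0.15 µg/mL for 1 h at 4 C; z-score combines 667 nm fluorescence of each spot with its signal to noise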
# [19] = target: Torsin-1A-interacting protein 1 (Homo sapiens) (UniProt Q5JTV8); experiment: compound microarray binding of lysate hLAP1 – cell lysate, small-molecule microarray, COS7 lysate, 635/667 nm fluorescence, primary screen (AID 1116); details: 635 nm fluorescence, higher = more signal
# Sequence of Torsin-1A-interacting protein 1 (Homo sapiens) (Q5JTV8 whole entry, looked up): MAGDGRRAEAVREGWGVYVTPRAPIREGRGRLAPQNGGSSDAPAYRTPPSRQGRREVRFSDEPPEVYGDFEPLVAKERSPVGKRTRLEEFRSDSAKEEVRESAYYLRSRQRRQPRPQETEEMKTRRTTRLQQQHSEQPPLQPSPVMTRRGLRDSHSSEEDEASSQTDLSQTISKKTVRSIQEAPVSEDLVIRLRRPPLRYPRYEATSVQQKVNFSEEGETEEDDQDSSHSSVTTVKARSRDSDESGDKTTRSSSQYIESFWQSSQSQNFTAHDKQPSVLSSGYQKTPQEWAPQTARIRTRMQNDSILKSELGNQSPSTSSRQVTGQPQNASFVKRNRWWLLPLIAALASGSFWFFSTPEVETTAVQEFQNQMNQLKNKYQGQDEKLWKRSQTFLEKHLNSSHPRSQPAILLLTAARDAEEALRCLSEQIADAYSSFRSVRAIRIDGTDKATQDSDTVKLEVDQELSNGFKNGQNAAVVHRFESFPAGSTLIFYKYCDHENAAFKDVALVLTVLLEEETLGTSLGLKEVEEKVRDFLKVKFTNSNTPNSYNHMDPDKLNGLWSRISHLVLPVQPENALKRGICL
# [20] = target: Alpha-bungarotoxin (Bungarus multicinctus) (UniProt P60615); experiment: compounds binding labelled alpha-BTX control protein – biochemical, small-molecule microarray, Alexa647 label, 635/667 nm fluorescence, artefact control for SMM control protein annotation, profiling panel (AID 1117); details: alpha-BTX-A647 binding fluorescence, higher = more signal
# Sequence of Alpha-bungarotoxin (Bungarus multicinctus) (P60615 whole entry, looked up): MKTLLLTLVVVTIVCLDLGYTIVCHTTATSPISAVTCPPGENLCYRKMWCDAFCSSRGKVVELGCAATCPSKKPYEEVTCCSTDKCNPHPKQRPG
Structure (SMILES),composite z-score [1],composite z-score [2],composite z-score [3],z-score [4],composite z-score [5],composite z-score [6],composite z-score [7],composite z-score [8],composite z-score [9],composite z-score [10],composite z-score [11],z-score [12],composite z-score [13],composite z-score [14],composite z-score [15],composite z-score [16],composite z-score [17],composite z-score [18],composite z-score [19],composite z-score [20]
Cc1ccc(S[C@]2(C(=O)O)CC(=O)N(C(C)C)[C@@H]2c2ccc(CO)cc2I)cc1,1.33,0.831,1.18,-2.55 (inactive),0.0877,0.511,-0.645,0.315,-0.27,1.33,0.506,-1.31,-0.195,1.75,0.845,0.0611,0.111,1.65,0.836,1.18
CC(C)NC(=O)[C@@H]1c2ccccc2C(=O)N(C2Cc3ccccc3C2)[C@H]1c1ccc(CO)cc1,0.959,0.172,0.749,-0.535 (inactive),0.16,0.726,-0.477,0.0389,-0.224,0.175,1.41,-1.31,0.25,0.344,-0.225,0.0142,-0.366,-0.449,0.724,0.399
COCC(=C=CC[C@@H](O)c1cccc(OCCO)c1)C[C@@H](O)c1ccccn1,0.976,-0.193,-0.355,0.758 (inactive),0.751,0.175,0.101,0.167,0.307,0.565,-0.768,0.0065,0.493,-0.301,-0.0023,-0.0459,-0.221,-0.388,1.15,0.216
CC#CC(=O)Oc1ccccc1C=CC(=O)OCC,0.743,-0.223,-0.226,-0.634 (inactive),-0.176,0.0939,0.27,0.104,-0.0092,0.321,0.793,-2.16,0.136,0.0515,-0.27,-0.096,-0.0709,-0.256,0.045,0.115
COc1cc2c(cc1OC)CN(C(=O)[C@H]1[C@@H]3C(=O)O[C@@H](c4ccccc4)[C@@H](c4ccccc4)N3[C@@H](c3ccc(O)cc3)[C@]13C(=O)Nc1ccccc13)CC2,1.23,-0.0009,-0.123,-0.0299 (inactive),0.708,0.691,-0.0502,-0.276,-0.198,-0.188,1.46,-2.54,0.0835,0.92,0.427,-0.166,-0.0289,0.386,1.01,1.43
